Bioassay records: PubChem, several laboratories
Ecoli rRNA inh = reduced GFP signal of wild-type E. coli, primary screen, bacterial rRNA inhibitor project, GFP/RFP fluorescence, OD600, single point | 350,000 compounds, 1.6% hits | AID 720706, 2013 | GFP signal change (wild-type ribosome), % (concentration not given with the values) | E. coli WT GFP vs humanized-ribosome RFP mutants, 24 h; hits give low values; DMSO median 0, no signal -100;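 active = significant combined selectivity score with lowered wild-type GFP, culture density cut under 30%, mutant RFP and density less affected; inactive = any of these conditions unmet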
ADAM17 inh = ADAM17 inhibitors, primary screen, biochemical, QFRET. Disintegrin and metalloproteinase domain-containing protein 17 (Homo sapiens), P78536. recombinant ADAM17, EDANS/DABCYL FRET peptide cleavage. inhibition, % at 6.95 µM. 370,000 compounds, 0.83% hits. AID 720648, 2013;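 active = inhibition above the mean of compounds lying between control limits plus 3 SD, set per campaign, cut at about 8.5% in these data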;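 note: 0% = DMSO-only wells as the low control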
FGF22 binding-1 = binders of human FGF22 protein, primary screen, FGF22 synaptogenesis inhibitor project, biophysical, thermal shift, single point | Fibroblast growth factor 22 (Homo sapiens), Q9HCT0 | recombinant FGF22 thermal shift, SYPRO orange fluorescence; percent of sucrose octasulfate shift, DMSO zero | activity (Tm shift, normalised), % at 9.99 µM | 340,000 compounds, 1.5% hits | AID 651658, 2012;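 active = mean Tm shift, scaled 0 neutral to 100 positive control, at about 1.3% or above, every replicate too, limit read from the data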
ADAM10 inh = human ADAM10 inhibitors, primary screen, biochemical, QFRET, HTS. Disintegrin and metalloproteinase domain-containing protein 10 (Homo sapiens), O14672. recombinant ADAM10, EDANS/DABCYL FRET peptide cleavage, 3 h. inhibition, % at 7 µM. 370,000 compounds, 0.62% hits;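 active = inhibition above a per-campaign cutoff equal to the mean of compounds falling between control-based bounds plus 3 SD, cut at about 20% in these data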;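 note: 0% = DMSO wells while the 100% control is not disclosed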
Target sequence (O14672 214-748 limits assumed): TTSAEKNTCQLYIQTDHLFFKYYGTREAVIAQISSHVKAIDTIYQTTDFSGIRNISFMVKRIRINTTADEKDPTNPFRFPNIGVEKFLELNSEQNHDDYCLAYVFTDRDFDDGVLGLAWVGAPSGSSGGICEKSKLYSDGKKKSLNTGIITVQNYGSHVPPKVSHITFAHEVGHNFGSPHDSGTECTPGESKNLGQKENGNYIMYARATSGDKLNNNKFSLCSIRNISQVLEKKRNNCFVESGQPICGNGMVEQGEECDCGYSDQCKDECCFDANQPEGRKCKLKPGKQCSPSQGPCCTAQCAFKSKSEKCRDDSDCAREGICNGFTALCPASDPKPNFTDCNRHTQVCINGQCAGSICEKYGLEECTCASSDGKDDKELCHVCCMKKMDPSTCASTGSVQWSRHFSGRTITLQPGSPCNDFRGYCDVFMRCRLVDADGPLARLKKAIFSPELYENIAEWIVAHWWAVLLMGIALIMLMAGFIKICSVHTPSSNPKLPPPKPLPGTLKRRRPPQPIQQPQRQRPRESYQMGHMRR
proKLK7 act = proKLK7 zymogen activators, primary screen, biochemical, fluorescence intensity | Kallikrein-7 (Homo sapiens), P49862 | purified proKLK7, EDANS-DABCYL substrate fluorescence; 100% is mature enzyme control, 0% vehicle | activation, % at 7 µM | 370,000 compounds, 0.9% hits | AID 652039, 2013;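 active = activation above the mean of all tested compounds plus 3 SD, computed per campaign excluding outliers beyond control limits, cut at about 13% in these data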
Target sequence (P49862 whole entry, looked up): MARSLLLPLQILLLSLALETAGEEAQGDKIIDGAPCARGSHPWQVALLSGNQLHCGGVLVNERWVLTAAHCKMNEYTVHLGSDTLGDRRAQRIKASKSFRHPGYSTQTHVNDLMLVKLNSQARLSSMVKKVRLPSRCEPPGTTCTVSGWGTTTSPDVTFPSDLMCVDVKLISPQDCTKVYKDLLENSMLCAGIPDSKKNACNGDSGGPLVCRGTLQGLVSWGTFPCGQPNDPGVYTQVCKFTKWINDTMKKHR
FGF22 binding-2 = binders of human FGF22 protein, dose response, FGF22 synaptogenesis inhibitor project, biophysical, thermal shift, cherry-pick retest. shares compounds with FGF22 binding-1. recombinant FGF22 thermal shift, SYPRO orange fluorescence. thermal shift activity, °C (ΔTm) at 38 µM. 1,000 compounds, 2% hits;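 active = fitted rise in melting shift crosses a set limit at or below the top valid dose tested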
SYPRO no-protein = compound-only thermal shift signal without protein, dose response, artefact control for FGF22 binder project, biochemical, cherry-picked samples, RT-PCR instrument. shares compounds with FGF22 binding-1. compound-only SYPRO orange thermal shift counter-screen, no protein. 1,000 compounds, 2% hits. AC50, µM (top dose mostly 38 µM). AID 743019, 2013;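 active = rising signal whose fitted curve reaches the 0.54 level within the top valid dose, showing a melting point, actives reach about 13 µM in these data; inactive = the rest, including activity in the opposite direction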; note: value is where the raw curve crosses a fixed level and not half-maximal
KLK7 act conf = proKLK7 zymogen activators, confirmation, biochemical, fluorescence intensity, triplicate; activation, % at 7 µM; 3,200 compounds, 68% hits; purified proKLK7, EDANS-DABCYL substrate fluorescence; scaled: vehicle 0, mature enzyme 100; shares compounds with proKLK7 act;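 active = activation, as change over the incubation, above the mean of all tested compounds plus 3 SD, cut at about 13% in these data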
EDANS-DABCYL int = EDANS-DABCYL substrate optical interference, artefact control for kallikrein-7 zymogen activator project, biochemical, fluorescence intensity, high throughput. shares compounds with proKLK7 act. no enzyme, 4 h; solvent 0%, active enzyme control 100%. activation, % at 7 µM. 3,200 compounds, 80% hits;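 active = activation above the all-compound mean plus 3 SD, ignoring values outside control-based bounds, cut at about 4.8% in these data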;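 note: value is the 4 h activation minus the activation read at time zero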
K7 EDANS ctr = counter-screen for kallikrein-7 activators: EDANS-DABCYL interference, dose response | EC50, µM | shares compounds with proKLK7 act | AID 720493 | EDANS-DABCYL peptide fluorescence interference, no enzyme | 250 compounds, 20% hits;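 active = compounds that raise the fluorescence signal in this interference counterscreen, with EC50 at or below 10 µM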;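 note: intact quenched peptide substrate alone read at 355 nm excitation and 520 nm emission; signal is fluorescence gain from T0 to T4 after four hours at room temperature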
* = called active by the depositor; i = inactive; · = no result given; ! = not active in a repeat. An excerpt weighted towards active compounds, which were near 3.8% of everything screened.

SMILES | Ecoli rRNA inh | ADAM17 inh | FGF22 binding-1 | ADAM10 inh | proKLK7 act | KLK7 act conf | EDANS-DABCYL int | others
CCC(C)n1c(O)c(C(c2ccccn2)c2c(O)n(C(C)CC)c(=S)[nH]c2=O)c(=O)[nH]c1=S (stereo not given) | 15.0 | -4.1 | 25.9* | -17.6 | 0.1 | · | · | FGF22 binding-2=-0.062;SYPRO no-protein=i
Cc1ccc(S(=O)(=O)N(C)C[C@@H]2Oc3cc(Br)ccc3S(=O)(=O)N([C@@H](C)CO)C[C@H]2C)cc1 | 1.8 | · | 2.2* | · | · | · | · | FGF22 binding-2=-0.038;SYPRO no-protein=i
COc1ccc(-c2ccc([C@@H]3[C@@H](CO)N4CCCCN(C(=O)Cc5ccccc5)C[C@H]34)cc2)cc1 | -58.0 | · | · | · | · | · | ·
CCOc1ccc(-c2cc(C)[n+](CCO)c(-c3ccc(OCC)cc3)c2)cc1 | -51.8 | -425.4 | 0.1 | i | 94.2* | 69.6* | 69.0*
Cc1cc(O)c2c(C)c(CC(=O)N3C[C@H]4C[C@@H](C3)c3cccc(=O)n3C4)c(=O)oc2c1 | · | -14.8 | 0.2 | -72.2 | -6.0 | · | ·
COc1ccc(OC(=O)N(C)C[C@H]2OCc3ccccc3-c3c(n(C)c4ccccc34)C(=O)N([C@@H](C)CO)C[C@@H]2C)cc1 | 2.5 | · | · | · | · | · | ·
Nc1c(C(=O)NCc2ccco2)c2nc3ccccc3nc2n1CCN1CCOCC1 | · | i | · | i | 34.3* | -12.2 | -17.3
CC1=NCCc2c1[nH]c1cc(O)ccc21 | · | i | 0.0 | i | 80.0* | 67.5* | 70.5*
COc1cc(C)cc2oc(=O)c(CC(=O)N3C[C@H]4C[C@@H](C3)c3cccc(=O)n3C4)c(C)c12 | -2.5 | -250.0 | -0.2 | i | 21.6* | 15.3* | 16.8*
CC(=O)N1CCC2(CC1)CC(=O)c1cc(OCC(=O)N3CCN(C)CC3)ccc1O2 | · | -474.8 | · | i | 41.7* | 63.0* | 68.2*
CN(C)c1ccc(/C=C2/C(=N\O)C3CCN2CC3)cc1 | · | -21.6 | -0.5 | -56.4 | 55.7* | 130.4* | 152.9*
N/C(=N\[N+](=O)[O-])NCCCC(NC(=O)CNC(=O)c1ccccc1)C(=O)O (stereo not given) | 2.3 | -0.3 | 2.5* | 5.0 | -0.4 | · | · | FGF22 binding-2=0.08;SYPRO no-protein=i
O=C(Cc1ccccc1)N1CCCCN2[C@H](C1)[C@H](c1ccc(C#Cc3ccccc3)cc1)[C@@H]2CO | 1.9 | · | -0.4 | · | · | · | ·
O=C(O)[C@@H]1[C@@H](CO)[C@@H]2Cn3c(ccc(-c4cccnc4)c3=O)[C@H]1N2S(=O)(=O)c1ccccc1F | 0.6 | · | -0.3 | · | · | · | ·
CC1CN(CC(=O)c2ccccc2Cl)CC(C)O1 (stereo not given) | 16.4 | -2.0 | -0.3 | 4.8 | 15.8* | 0.4 | 0.0
CCCN1[C@@H]2Cn3c(ccc(-c4ccccc4)c3=O)[C@H]1[C@@H](C(=O)OC)[C@@H]2CO | 0.8 | · | -0.1 | · | · | · | ·
COc1ccc(-n2c(/C=C/c3ccc(O)cc3)nc3ccccc3c2=O)cc1 | -8.0 | -2.1 | -0.1 | -9.3 | -0.3 | · | ·
Cc1cc(OCC(=O)N2CCCN(C)CC2)ccc1Cl | -4.2 | 4.4 | -0.1 | 4.5 | 0.2 | · | ·
CC(C)OC(=O)c1c(N)n(CC2CCCO2)c2nc3ccccc3nc12 (stereo not given) | · | i | · | i | 48.0* | 72.6* | 72.5*
CCOC(=O)c1c(NC(=O)c2c(N)n(CCCOC)c3nc4ccccc4nc23)sc2c1CCCC2 | 9.7 | -7.9 | 0.2 | -12.2 | -0.1 | · | ·
CCC1(OC(=O)CN)C(=O)OCc2c1cc1n(c2=O)Cc2cc3ccccc3nc2-1 (stereo not given) | 20.9 | · | · | · | · | · | ·
Cc1cc(OCC(=O)N2CCC(C(=O)O)CC2)c2c3c(c(=O)oc2c1)CCC3 | · | -315.8 | -0.1 | i | 18.8* | 12.9* | 15.8*
CCC(=O)N1[C@@H]2Cn3c(ccc(-c4cccc(F)c4)c3=O)[C@H]1[C@@H](C(=O)OC)[C@@H]2CO | -1.9 | · | 0.1 | · | · | · | ·
O=C(O)[C@@H]1[C@@H](CO)[C@@H]2Cn3c(ccc(C4=CCCCC4)c3=O)[C@H]1N2CCc1ccccc1 | -4.5 | · | · | · | · | · | ·
O=c1c2ccccc2nc(/C=C/c2ccc(O)cc2)n1-c1ccc(O)cc1 | -8.7 | -14.8 | -0.4 | -37.3 | 26.5* | 13.9* | 1.5 | K7 EDANS ctr=>23.2
SMILES | Ecoli rRNA inh | ADAM17 inh | FGF22 binding-1 | ADAM10 inh | proKLK7 act | KLK7 act conf | EDANS-DABCYL int | others
Cn1c(O)c(/C=C2\C=Nc3ccccc32)c(=O)n(C)c1=O | 20.4 | -3.0 | -0.2 | 0.9 | 0.1 | · | ·
O=C(Cc1cc(=O)oc2cc(O)ccc12)NN=Cc1ccc(N(CCCl)CCCl)cc1 | 2.5 | i | -0.2 | i | 119.4* | 43.9* | 31.4* | K7 EDANS ctr=i
COC(=O)[C@@H]1[C@@H](CO)[C@@H]2Cn3c(ccc(-c4ccccc4OC)c3=O)[C@H]1N2Cc1ccccc1 | -4.8 | · | · | · | · | · | ·
COCCOC(=O)c1c(N)n(Cc2ccccc2)c2nc3ccccc3nc12 | · | i | · | i | 31.5* | -51.8 | -152.1
COc1ccc(C(=O)C2CCCN(C3CSCCSC3)C2)cc1OC (stereo not given) | -7.6 | -1.5 | 0.1 | -3.7 | 0.4 | · | ·
CC=Cc1ccc2n(c1=O)C[C@@H]1[C@@H](CO)[C@H](C(=O)OC)[C@H]2N1CC1CCOCC1 (mixture of isomers) | 4.6 | · | 0.2 | · | · | · | ·
Cc1ccc(S(=O)(=O)N(C)C[C@H]2Oc3cc(Br)ccc3S(=O)(=O)N([C@H](C)CO)C[C@@H]2C)cc1 | 4.2 | 2.0 | 1.6*! | -4.2 | 0.1 | · | · | FGF22 binding-2=-1.86;SYPRO no-protein=10.1µM*
COc1ccc2c(c1)[nH]c1c(C)nccc12 | · | -336.4 | -0.3 | i | 46.6* | 19.6* | 11.0* | K7 EDANS ctr=i
